Records with an inconclusive call do not appear. Activity calls are given as the source filed them. The call rests on the fitted dose curve; in most records, active means well fitted curve in the direction sought with a large enough effect; inconclusive means small, poorly fitted or top-dose-only effect, or another doubt; inactive means no such curve, though single readings can be large; an effect the other way counts as inactive or inconclusive.
Legend:
[1] = target: Phospholipid hydroperoxide glutathione peroxidase GPX4 (Homo sapiens) (UniProt P36969); assay: Primary qHTS Assay for Inhibitors of Recombinant Selenoprotein Glutathione Peroxidase 4 (GPX4) (AID 1845192); conditions: outcome: dose series up to 50 µM unless noted; further: nearly all actives have a fitted effect of over 65% in size
Method in brief: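 GR-coupled assay: recombinant GPX4 preincubated 30 min with compound at room temperature; final 200 nM GPX4, 1 mM GSH, 0.5 mM cumene hydroperoxide, 0.5 mM NADPH, 100 nM GR, 0.01% BSA, pH 7.5 Tris. NADPH fluorescence (340/450 nm) read at 0 and 15 min.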

[2] = target: ATP-dependent 6-phosphofructokinase (Trypanosoma brucei brucei) (UniProt O15648); assay: qHTS Assay to Find Inhibitors of T. brucei phosphofructokinase: hit validation (AID 492961);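 further: luminescence reports ADP formed as PFK phosphorylates fructose-6-phosphate with ATP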
Method in brief: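 Inhibition of parasite PFK is measured as reduced ADP formation, quantified via luciferase after ATP depletion. Assay used 0.1 mM ATP, 0.5 mM F6P, 1.25 nM enzyme, 45 min incubation.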

[3] = tested on: AS120; assay: qHTS profiling for inhibitors of Plasmodium falciparum proliferation (AID 504749); further: nearly all actives have a fitted effect of over 60% in size; conditions: P. falciparum in erythrocytes, SYBR Green DNA, 72 h; series mostly up to 28.7 µM
Method in brief: (§1)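 P. falciparum-infected erythrocytes (0.3% parasitemia, 2.5% hematocrit) incubated with compound 72 h at 37 C, 5% CO2. Parasite DNA detected by SYBR Green after lysis, overnight at room temperature; normalised to 0.29 uM artemisinin and DMSO.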

[4] = tested on: ATS189; assay: as above; conditions: P. falciparum in erythrocytes, SYBR Green DNA, 72 h; series mostly up to 28.7 µM
Method in brief: as §1

[5] = tested on: CP191; assay: as above; conditions: P. falciparum in erythrocytes, SYBR Green DNA, 72 h; series mostly up to 28.7 µM
Method in brief: as §1

[6] = tested on: CP192; assay: as above; conditions: P. falciparum in erythrocytes, SYBR Green DNA, 72 h; series mostly up to 28.7 µM
Method in brief: as §1

[7] = tested on: CP194; assay: as above; conditions: P. falciparum in erythrocytes, SYBR Green DNA, 72 h; series mostly up to 28.7 µM
Method in brief: as §1

[8] = tested on: CP201; assay: as above; conditions: P. falciparum in erythrocytes, SYBR Green DNA, 72 h; series mostly up to 28.7 µM
Method in brief: as §1

[9] = tested on: CP203; assay: as above; conditions: P. falciparum in erythrocytes, SYBR Green DNA, 72 h; series mostly up to 28.7 µM
Method in brief: as §1

[10] = tested on: CP247; assay: as above; conditions: P. falciparum in erythrocytes, SYBR Green DNA, 72 h; series mostly up to 28.7 µM
Method in brief: as §1

[11] = tested on: CP291; assay: as above; conditions: P. falciparum in erythrocytes, SYBR Green DNA, 72 h; series mostly up to 28.7 µM
Method in brief: as §1

[12] = tested on: DFO2036; assay: as above; conditions: P. falciparum in erythrocytes, SYBR Green DNA, 72 h; series mostly up to 28.7 µM
Method in brief: as §1

[13] = tested on: DIV14; assay: as above; conditions: P. falciparum in erythrocytes, SYBR Green DNA, 72 h; series mostly up to 28.7 µM
Method in brief: as §1

[14] = tested on: DIV17; assay: as above; conditions: P. falciparum in erythrocytes, SYBR Green DNA, 72 h; series mostly up to 28.7 µM
Method in brief: as §1

[15] = tested on: GB4; assay: as above; conditions: P. falciparum in erythrocytes, SYBR Green DNA, 72 h; series mostly up to 28.7 µM
Method in brief: as §1

[16] = tested on: P94_40; assay: as above; conditions: P. falciparum in erythrocytes, SYBR Green DNA, 72 h; series mostly up to 28.7 µM
Method in brief: as §1

[17] = tested on: PC49; assay: as above; conditions: P. falciparum in erythrocytes, SYBR Green DNA, 72 h; series mostly up to 28.7 µM
Method in brief: as §1

[18] = tested on: TAB109; assay: as above; conditions: P. falciparum in erythrocytes, SYBR Green DNA, 72 h; series mostly up to 28.7 µM
Method in brief: as §1

[19] = tested on: TAB113; assay: as above; conditions: P. falciparum in erythrocytes, SYBR Green DNA, 72 h; series mostly up to 28.7 µM
Method in brief: as §1

[20] = tested on: W2; assay: as above; conditions: P. falciparum in erythrocytes, SYBR Green DNA, 72 h; series mostly up to 28.7 µM
Method in brief: as §1

Measured: Potency

Chain of Phospholipid hydroperoxide glutathione peroxidase GPX4 (Homo sapiens) (P36969 whole entry, looked up): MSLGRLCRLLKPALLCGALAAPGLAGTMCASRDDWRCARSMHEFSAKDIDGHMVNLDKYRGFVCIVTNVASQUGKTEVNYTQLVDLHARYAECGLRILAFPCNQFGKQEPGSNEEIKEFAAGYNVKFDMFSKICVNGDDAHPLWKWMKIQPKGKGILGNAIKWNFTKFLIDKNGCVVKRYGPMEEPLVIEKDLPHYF
Chain of ATP-dependent 6-phosphofructokinase (Trypanosoma brucei brucei) (O15648 whole entry, looked up): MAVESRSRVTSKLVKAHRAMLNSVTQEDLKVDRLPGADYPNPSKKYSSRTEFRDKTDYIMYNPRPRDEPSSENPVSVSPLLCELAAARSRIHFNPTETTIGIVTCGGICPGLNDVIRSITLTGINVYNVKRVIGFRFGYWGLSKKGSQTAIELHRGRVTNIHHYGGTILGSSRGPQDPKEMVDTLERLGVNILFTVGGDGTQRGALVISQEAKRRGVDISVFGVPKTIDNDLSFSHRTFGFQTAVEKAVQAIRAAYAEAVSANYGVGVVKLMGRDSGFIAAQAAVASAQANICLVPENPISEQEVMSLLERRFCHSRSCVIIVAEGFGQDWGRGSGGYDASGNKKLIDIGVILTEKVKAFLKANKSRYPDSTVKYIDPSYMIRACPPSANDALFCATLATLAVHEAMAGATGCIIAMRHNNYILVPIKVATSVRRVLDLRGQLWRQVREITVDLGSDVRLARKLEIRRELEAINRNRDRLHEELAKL

N[C@H](Cc1cnc[nH]1)C(=O)O
inactive: [1]

COC(=O)[C@@H]1[C@@H]2C[C@H]3c4[nH]c5ccccc5c4CCN3C[C@@H]2CC[C@@H]1O
not listed: [1]
inactive: all other assays above

CNC(=O)[C@H]1O[C@@H](n2cnc3c(NCc4cccc(I)c4)nc(Cl)nc32)[C@H](O)[C@@H]1O
inactive: [1]

C[C@@H](C(=O)O)c1ccc(-c2ccccc2)c(F)c1
not listed: [1]
inactive: all other assays above

Reference: PubChem BioAssay (NCATS)
